In the supplement of paper PMC10646978:
± gives the standard deviation.

Key:
Details in all cases: modulator concentration 10 µM
[1] = test system: RAW-Dual (murine macrophage reporter line); assay: NF-kB reporter (SEAP) activity fold change vs agonist alone; higher = enhanced NF-kB activity
Procedure, shortened: (§1)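 RAW-Dual murine macrophage reporter cells were plated at 50 000 per well in 384-well plates, pin-transferred compound to 10 μM final, and pre-incubated for 1 hour at 37 °C before a PRR agonist was added and the cells incubated overnight. NF-κB activity was read from supernatant SEAP with QUANTI-Blue at 620 nm absorbance, and IRF activity from Lucia luciferase with QUANTI-Luc by luminescence. Each signal was expressed as fold change by dividing by the mean agonist-only control on the same plate. Two replicate plates were averaged, with errors obtained by propagation.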

[2] = test system: RAW-Dual (murine macrophage reporter line); assay: IRF reporter (Lucia luciferase) activity fold change vs agonist alone; higher = enhanced IRF activity
Procedure, shortened: as §1

[3] = test system: RAW-Dual (murine macrophage reporter line); assay: viability score (confluency relative to resting cells, overnight) (fraction); higher = more viable, active = viable (0.7 or more)
Procedure, shortened: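 Confluency was the readout: RAW-Dual macrophages were imaged with IncuCyte after an overnight exposure to compound at 10 μM final. IncuCyte software produced two masks over all imaged wells. The viability score expresses confluency against resting cells, and both masks had to exceed 70% of resting cells for a compound to meet the cutoff.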

[4] = agonist: CpG ODN 1826 0.5 ug/mL

Row | SMILES | NF-kB reporter [1, 4] | NF-kB reporter ([1]; agonist: LPS 0.1 ug/mL) | NF-kB reporter ([1]; agonist: MPLA […]) | IRF reporter ([2]; agonist: 3'3'-cGAMP 10 ug/mL) | IRF reporter ([2]; agonist: LPS 0.1 ug/mL) | IRF reporter ([2]; agonist: MPLA […]) | viability score [3]
1 | COC(=O)N[C@H](C(=O)N[C@@H](Cc1ccccc1)[C@@H](O)CN(Cc1ccc(-c2ccccn2)cc1)NC(=O)[C@@H](NC(=O)OC)C(C)(C)C)C(C)(C)C.O=S(=O)(O)O | 1.78 ± 0.14 | 1.27 ± 0.1 | 1.46 ± 0.15 | 0.886 ± 0.064 | 1.02 ± 0.061 | 1.14 ± 0.1 | 1.01 (active)
2 | CCCN(CCC)C(=O)C1=Cc2ccc(-c3ccc(C(=O)N4CCCC4)cc3)cc2N=C(N)C1 | 0.432 ± 0.022 | 1.08 ± 0.17 | 1.12 ± 0.11 | 0.724 ± 0.034 | 1.29 ± 0.29 | 1.58 ± 0.49 | 0.957 (active)
3 | Cc1ccc(-n2ncnc2-c2ccccc2C)cc1Cl | 0.759 ± 0.064 | 0.787 ± 0.044 | 1.14 ± 0.11 | 0.777 ± 0.052 | 1.48 ± 0.12 | 1.65 ± 0.21 | 0.996 (active)
4 | Cc1ncc(CC(=O)N2CCC(c3ccccc3F)S(=O)(=O)CC2)s1 (configuration not stated) | 0.93 ± 0.041 | 0.961 ± 0.1 | 0.959 ± 0.053 | 0.983 ± 0.074 | 0.985 ± 0.14 | 0.998 ± 0.27 | 1.01 (active)
5 | CC/C(=C(\c1ccccc1)c1ccc(OCCN(C)C)cc1)c1ccccc1.O=C(O)CC(O)(CC(=O)O)C(=O)O | 0.808 ± 0.064 | 0.859 ± 0.053 | 1.09 ± 0.11 | 0.963 ± 0.048 | 1.32 ± 0.076 | 1.38 ± 0.12 | 1.02 (active)
6 | CCN(CCO)CCCC(C)Nc1ccnc2cc(Cl)ccc12.O=S(=O)(O)O (configuration not stated) | 0.877 ± 0.037 | 0.984 ± 0.08 | 1.44 ± 0.24 | 0.984 ± 0.049 | 1.08 ± 0.28 | 1.15 ± 0.42 | 1 (active)
7 | C=CCNc1oc(Cc2cccc3ccccc23)nc1C#N | 0.818 ± 0.039 | 1.04 ± 0.091 | 1.13 ± 0.062 | 0.731 ± 0.036 | 1.16 ± 0.25 | 1.28 ± 0.4 | 0.952 (active)
8 | CN1CCN2c3ncccc3Cc3ccccc3C2C1 (configuration not stated) | 0.912 ± 0.17 | 1.07 ± 0.22 | 1.71 ± 0.85 | 0.861 ± 0.036 | 1.42 ± 0.3 | 1.18 ± 0.21 | 0.998 (active)
9 | O=S(=O)(N=Cc1c(O)ccc2ccccc12)c1cccs1 | 1.05 ± 0.23 | 1 ± 0.079 | 0.876 ± 0.12 | 0.74 ± 0.022 | 0.988 ± 0.15 | 0.992 ± 0.2 | 0.999 (active)
10 | Cl.Nc1c2c(nc3ccccc13)CCCC2 | 0.172 ± 0.048 | 0.751 ± 0.041 | 0.918 ± 0.06 | 0.616 ± 0.024 | 0.806 ± 0.25 | 0.837 ± 0.12 | 0.995 (active)
11 | O=C(O)CN1C(=O)c2cccc3cccc(c23)C1=O | 1.11 ± 0.083 | 0.935 ± 0.053 | 1.01 ± 0.039 | 0.934 ± 0.053 | 0.911 ± 0.14 | 0.956 ± 0.22 | 0.998 (active)
12 | O=C(NC(=S)Nc1ccccc1C(F)(F)F)c1cccc(I)c1 | 0.927 ± 0.088 | 0.989 ± 0.076 | 0.9 ± 0.066 | 0.989 ± 0.025 | 1.24 ± 0.13 | 1.09 ± 0.14 | 1.01 (active)
13 | CCOC(=O)N(CC(=O)OC)CP(=O)(O)C(Cc1ccccc1)C(=O)O (configuration not stated) | 0.988 ± 0.058 | 1.02 ± 0.07 | 0.969 ± 0.069 | 1.03 ± 0.045 | 1.41 ± 0.21 | 1.07 ± 0.095 | 1 (active)
14 | CC(=O)OC1(C(C)=O)CCC2C3CC(C)C4=CC(=O)CCC4(C)C3CCC21C (configuration not stated) | 1.65 ± 0.4 | 1.36 ± 0.11 | 1.29 ± 0.089 | 0.937 ± 0.045 | 1.1 ± 0.13 | 1.23 ± 0.14 | 0.984 (active)
15 | Nc1ncnc2c1ncn2[C@@H]1O[C@H](CO)[C@@H](O)[C@H]1O | 1.03 ± 0.08 | 1.13 ± 0.079 | 1.17 ± 0.11 | 1.22 ± 0.25 | 0.879 ± 0.03 | 0.852 ± 0.11 | 1 (active)
16 | CC1(C)OC(=O)C=CC2(C)C1CC(O)C1(C)C2CCC2(C)C(c3ccoc3)OC(=O)C3OC321 (configuration not stated) | 1.29 ± 0.35 | 1.1 ± 0.11 | 1.06 ± 0.14 | 0.944 ± 0.032 | 1.22 ± 0.15 | 1.24 ± 0.17 | 0.99 (active)
17 | S=C(NCc1ccc2c(c1)OCO2)N1CCN(c2ncnc3c2oc2ccccc23)CC1 | 0.943 ± 0.19 | 1.6 ± 0.5 | 2.24 ± 0.18 | 0.623 ± 0.021 | 1.35 ± 0.27 | 1.96 ± 0.42 | 0.958 (active)
18 | O=C(O)C=Cc1cccc(NS(=O)(=O)C=Cc2ccccc2)c1 | 1.06 ± 0.094 | 0.968 ± 0.084 | 1.33 ± 0.19 | 0.956 ± 0.07 | 1.29 ± 0.28 | 1.34 ± 0.28 | 1.02 (active)

Row | SMILES | NF-kB reporter [1, 4] | NF-kB reporter ([1]; agonist: LPS 0.1 ug/mL) | NF-kB reporter ([1]; agonist: MPLA […]) | IRF reporter ([2]; agonist: 3'3'-cGAMP 10 ug/mL) | IRF reporter ([2]; agonist: LPS 0.1 ug/mL) | IRF reporter ([2]; agonist: MPLA […]) | viability score [3]
19 | CN1CCN(C(=O)c2cc(-c3ccccc3)nc3ccccc23)CC1 | 1.03 ± 0.11 | 0.906 ± 0.059 | 0.957 ± 0.043 | 0.941 ± 0.15 | 0.923 ± 0.051 | 0.884 ± 0.081 | 0.996 (active)
20 | c1cn2cc(-c3ccc4cn[nH]c4c3)nc(Nc3ccc(N4CCOCC4)cc3)c2n1 | 0.99 ± 0.24 | 0.759 ± 0.06 | 1.25 ± 0.12 | 0.24 ± 0.015 | 0.897 ± 0.12 | 1.1 ± 0.26 | 0.978 (active)
21 | O=[N+]([O-])c1ccccc1S(=O)(=O)NCc1ccc2c(c1)OCO2 | 1 ± 0.088 | 0.988 ± 0.075 | 0.937 ± 0.092 | 0.89 ± 0.028 | 1.05 ± 0.14 | 1.09 ± 0.2 | 1.03 (active)
22 | Clc1cccc(Nc2nc(-c3ccccn3)cs2)c1 | 0.881 ± 0.15 | 0.379 ± 0.2 | 0.597 ± 0.18 | 0.537 ± 0.092 | 0.658 ± 0.2 | 0.658 ± 0.23 | 0.246 (inactive)
23 | c1ccc(CSc2nnc(-c3ccncc3)[nH]2)cc1 | 1.08 ± 0.085 | 0.945 ± 0.097 | 1.04 ± 0.028 | 0.582 ± 0.033 | 0.888 ± 0.043 | 0.872 ± 0.09 | 0.996 (active)
24 | CC(=O)CCc1oc2ccc([N+](=O)[O-])cc2c1-c1ccc(C)o1 | 1.04 ± 0.12 | 0.837 ± 0.065 | 0.825 ± 0.084 | 0.817 ± 0.048 | 0.849 ± 0.12 | 0.713 ± 0.17 | 0.973 (active)
25 | COc1cccc(N2CCN(C3CCN(CC4CCOCC4)CC3)CC2)c1 | 0.75 ± 0.078 | 1.03 ± 0.11 | 1.22 ± 0.17 | 0.901 ± 0.043 | 1.26 ± 0.23 | 1.42 ± 0.49 | 0.966 (active)
26 | CC(=NNC(=O)COc1ccc(Cl)cc1[N+](=O)[O-])c1cccc(Br)c1 | 0.961 ± 0.091 | 1.11 ± 0.064 | 0.89 ± 0.053 | 0.983 ± 0.032 | 1.47 ± 0.22 | 1.19 ± 0.22 | 1 (active)
27 | CC(C)(C)c1ccc(=O)n(CC2CN(S(C)(=O)=O)C2)n1 | 0.983 ± 0.097 | 1.13 ± 0.095 | 0.918 ± 0.092 | 1.02 ± 0.058 | 1.15 ± 0.1 | 1.1 ± 0.34 | 1.01 (active)
28 | O=C(Nc1ccc(F)c([N+](=O)[O-])c1)c1cccs1 | 1.07 ± 0.072 | 1.2 ± 0.098 | 1.11 ± 0.067 | 0.964 ± 0.037 | 1.61 ± 0.14 | 1.37 ± 0.13 | 0.975 (active)
29 | O=C(C=Cc1cccc([N+](=O)[O-])c1)NCCc1ccccc1 | 1.01 ± 0.17 | 1 ± 0.12 | 0.948 ± 0.12 | 0.963 ± 0.048 | 1.27 ± 0.24 | 1.32 ± 0.24 | 0.99 (active)
30 | CC(=O)Oc1ccc2occ(C(=O)c3cccs3)c2c1 | 0.844 ± 0.099 | 0.964 ± 0.13 | 1.19 ± 0.14 | 0.836 ± 0.039 | 1.17 ± 0.074 | 1.26 ± 0.18 | 1.02 (active)
31 | COc1ccc(-c2csc(NC(=O)CCc3ccccc3)c2C(=O)O)cc1 | 0.697 ± 0.1 | 0.809 ± 0.072 | 1.04 ± 0.15 | 0.957 ± 0.046 | 1.51 ± 0.12 | 1.63 ± 0.14 | 1.02 (active)
32 | CCOC(=O)C1=C(C)NC(C)=C(C(=O)OCC)C1c1ccc(O)cc1 | 1.41 ± 0.23 | 0.895 ± 0.083 | 1.35 ± 0.13 | 1.01 ± 0.03 | 0.971 ± 0.16 | 0.966 ± 0.099 | 0.991 (active)
33 | COC(=O)c1cccc(Nc2nc(C=Cc3ccccc3)nc3ccccc23)c1 | 1.3 ± 0.12 | 1.28 ± 0.1 | 5.46 ± 0.19 | 0.658 ± 0.023 | 0.945 ± 0.14 | 5.98 ± 0.47 | 0.851 (active)
34 | COc1cccc(S(=O)(=O)N2CCCC(c3nnc(C(F)(F)F)o3)C2)c1 (configuration not stated) | 0.892 ± 0.039 | 1.08 ± 0.09 | 1.03 ± 0.06 | 0.885 ± 0.041 | 1.11 ± 0.27 | 1.3 ± 0.36 | 1.02 (active)
35 | CC1(C)CC(=O)C2=C(C1)OC(N)=C(C#N)C2C1CCCCC1 (configuration not stated) | 0.983 ± 0.076 | 0.926 ± 0.12 | 0.929 ± 0.093 | 0.987 ± 0.089 | 1.33 ± 0.22 | 1.47 ± 0.19 | 1.01 (active)
36 | Cc1cc(OC2CN(C(=O)Cn3nnc4ccccc43)C2)cc(=O)n1C1CC1 | 1.14 ± 0.08 | 1.05 ± 0.11 | 1.02 ± 0.044 | 0.97 ± 0.044 | 0.99 ± 0.07 | 0.973 ± 0.15 | 0.997 (active)
